Assay [1] addresses Aldehyde dehydrogenase, mitochondrial (Homo sapiens) (UniProt P05091). The assay can be described thus: qHTS for Inhibitors of the Aldehyde Dehydrogenase Family (ALDH2) Primary screen (AID 2061308; note: nearly all actives have a fitted effect of over 55% in size). (In general: In qHTS, concentration-response curves come from the screen itself.)
Assay [2] addresses Retinaldehyde dehydrogenase 3 (Homo sapiens) (UniProt P47895). The assay can be described thus: qHTS for Inhibitors of the Aldehyde Dehydrogenase Family (ALDH1A3) Primary screen (AID 2061315).

The structures appear in SMILES notation. Inconclusive results are not listed. A call without a number means that no potency is given here. Activity calls are given as the source filed them. Calls come from the whole dose curve; as a rule, active = well fitted curve in the direction sought with a large enough effect; inconclusive = small, poorly fitted or top-dose-only effect, or another doubt; inactive = no such curve, though single readings can be large; an effect the other way counts as inactive or inconclusive.

With `Cc1cc(C)nc(NC(=S)N2CCN(c3cncnc3)CC2)c1`, the Potency entry in assay [1] and in assay [2] was “inactive” each time.
Consider `CCCn1c(-c2ccc(F)cc2)nc2c(NCCN(C(C)C)C(C)C)nc(C)nc21`, for which the Potency entry in assay [1] and in assay [2] was “inactive” throughout.
Take `COc1ccccc1C(=O)Nc1nc(-c2ccccc2)cs1`: the Potency entry in assay [1] and in assay [2] was “inactive” in each case.
With `C=CCOc1cc(Cl)ccc1C(=O)NCCN(CC)CC`, the Potency result in assay [1] and in assay [2] was “inactive” each time.
As to `CN[C@@H]1[C@H](O[C@H]2[C@H](O[C@@H]3[C@@H](O)[C@H](O)[C@@H](N=C(N)N)[C@H](O)[C@H]3N=C(N)N)O[C@@H](C)[C@]2(O)CO)O[C@@H](CO)[C@H](O)[C@H]1O`, the Potency result in assay [1] and in assay [2] was “inactive” in each case.
As to `Cc1ccc(OCCn2c(CCNC(=O)C3CCNCC3)nc3ccccc32)cc1`, the Potency result in assay [1] and in assay [2] was “inactive” each time.
As for `COc1cc(F)c(S(=O)(=O)N2CCN(S(=O)(=O)c3ccc(NC(C)=O)cc3)CC2)c(F)c1`, the Potency entry in assay [1] and in assay [2] was “inactive” throughout.
On to `Cc1cc(C)nc(NC(=S)N2CCN(c3ncccn3)CC2)c1`, for which the Potency entry in assay [1] and in assay [2] was “inactive” each time.
Take `CCN(Cc1ccccc1)c1ccc(Br)cn1`: the Potency result in assay [1] and in assay [2] was “inactive” in each case.
Take `Cn1nnnc1Sc1ncnc2scc(-c3ccc(C(=O)OC(C)(C)C)cc3)c12`: the Potency result in assay [1] and in assay [2] was “inactive” in each case.
As for `O=C(Nc1ccc(-c2cn[nH]c2)cc1)Nc1nnc(-c2ccncc2)s1`, the Potency result in assay [1] and in assay [2] was “inactive” in each case.
With `Cc1nc(NCc2ccccc2)c2nc(-c3ccccc3)n(CC3CCN(C)CC3)c2n1`, the Potency entry in assay [1] and in assay [2] was “inactive” in each case.
As for `O=C(Nc1ncc(Cc2ccc(C(F)(F)F)cc2)s1)c1ccc(-c2cccnc2)o1`, the Potency result in assay [1] and in assay [2] was “inactive” each time.
For `COc1cc(F)c(S(=O)(=O)N2CCN(S(=O)(=O)c3cccc(NC(C)=O)c3)CC2)c(F)c1`, the Potency result in assay [1] and in assay [2] was “inactive” in each case.

For the origin of these results see PubChem BioAssay (NCATS).
